Assay outcomes (PubChem BioAssay)
CHT block = inhibits the human high affinity choline transporter; Q9GZV3; CHT-expressing cells, membrane potential dye, choline response; active compounds read low; B-score at 10 µM; actives 0.86% (n = 310,000); AID 488975;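 active = B-score over 3 SD under the library average, and starting fluorescence ratio not unusually high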;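 note: choline stimulus applied at its EC90 after an EC20 pre-addition; B-score computed on integrated fluorescence ratio after choline addition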
Target sequence (Q9GZV3 whole entry, looked up): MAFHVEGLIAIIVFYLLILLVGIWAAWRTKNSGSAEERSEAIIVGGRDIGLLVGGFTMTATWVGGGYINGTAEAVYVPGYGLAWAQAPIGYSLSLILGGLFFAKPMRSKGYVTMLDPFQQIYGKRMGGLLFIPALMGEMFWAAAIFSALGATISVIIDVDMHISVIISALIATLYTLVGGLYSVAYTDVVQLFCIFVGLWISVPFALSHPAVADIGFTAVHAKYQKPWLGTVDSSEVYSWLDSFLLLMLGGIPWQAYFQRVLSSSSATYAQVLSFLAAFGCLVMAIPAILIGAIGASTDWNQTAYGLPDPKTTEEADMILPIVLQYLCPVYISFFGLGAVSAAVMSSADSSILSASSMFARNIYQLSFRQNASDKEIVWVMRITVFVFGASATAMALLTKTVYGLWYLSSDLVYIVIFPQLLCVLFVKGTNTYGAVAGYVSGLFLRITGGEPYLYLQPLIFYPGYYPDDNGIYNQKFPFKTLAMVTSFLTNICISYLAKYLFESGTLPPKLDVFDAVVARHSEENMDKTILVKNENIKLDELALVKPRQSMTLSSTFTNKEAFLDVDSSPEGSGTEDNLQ
CHT PAM = allosterically activates the human high affinity choline transporter; Q9GZV3; CHT-expressing cells, membrane potential dye, choline EC20; active compounds read high; LV-AA mutant CHT in HEK293 cells; B-score at 10 µM; actives 0.49% (n = 310,000); AID 488977;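 active = initial fluorescence not abnormally high and integrated response B-score, plate-corrected, over 3 SD above library mean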
EP2 mod = modulates human prostaglandin E2 receptor EP2 signaling; AID 940; EP2-expressing cells, cAMP HTRF FRET, PGE2 co-stimulation; induction, % at 25 µM; actives 0.83% (n = 260,000);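 active = compounds whose cAMP rise, as percent of the full-agonist control response, exceeds 60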;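 note: rat C6 glioma line stably carrying human EP2 under a CMV promoter; the protocol text gives 20 µM as final concentration; 100% = response of wells given 1 µM PGE2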
EP2 antag = blocks the human prostaglandin E2 receptor EP2 | inhibition, % at 25 µM | actives 0.52% (n = 260,000) | C6 glioma cells expressing human EP2, cAMP TR-FRET; cells stimulated with saturating PGE2 | P43116;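 active = percent inhibition above 40 after rounding to a whole number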;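 note: rat C6 glioma host cells with rolipram phosphodiesterase inhibitor present; the protocol text gives 20 µM as final concentration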
CHT block conf = confirmation of human choline transporter CHT inhibitors | shares compounds with CHT block | CHT-expressing cells, choline membrane potential dye; LV-to-AA substituted CHT, HEK293 cells | CHT activity remaining % of control (active compounds read low), % at 10 µM | actives 70% (n = 2,400);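 active = choline transporter activity left, mean of duplicates at 10 µM, below buffer-only control mean minus 3 SD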;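 note: depolarization triggered by choline at its EC90 following an EC20 pre-addition; 0% = hemicholinium-3 full block and 100% = buffer-only control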
HEK293 CHT ctr = counter-screen for CHT inhibitors: effect in parental HEK293 cells. shares compounds with CHT block. membrane potential dye, choline response; active = decrease or increase beyond buffer ±3SD. membrane potential ratio readout (active if shifted either direction beyond buffer ±3SD; no single direction) at 10 µM. actives 4% (n = 2,400);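 note: parental cells lack the transporter so any hit is non-specific; ratio is peak minus trough fluorescence over baseline after EC90 choline challenge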
Active calls of the source: *; i = inactive; · = not tested or not shown. In the library only some 2.1% were active in any assay of this set; here they are far more common.

SMILES	CHT block	CHT PAM	EP2 mod	EP2 antag	CHT block conf	HEK293 CHT ctr
CN(CC(=O)Nc1ccc(F)cc1Cl)Cc1cccs1	i	i	·	·	·	·
Cn1c(/C=N/O)nc2ccccc21	i	i	0	9	·	·
CC(C)CC(=O)Nc1ccccc1N1CCN(C(=O)c2ccccc2)CC1	-5.1*	i	-17	·	i	i
O=c1[nH]c(C(F)(F)F)nc2ccccc12	-5.1*	i	26	13	i	i
COCCn1c(SC(C)C(=O)Nc2c(C)cccc2C)nc2ccccc2c1=O (configuration not stated)	·	·	-16	25	·	·
COc1ccc(C(=O)NC(=S)NNC(=O)c2cccc(C)c2)cc1	-7.8*	i	·	·	i	i
Cc1ccc(C)c(NCC(=O)NNC(=S)Nc2ccccc2)c1	-6.2*	i	-23	4	67%*	i
Cc1[nH][nH]c(=O)c1C(c1ccccc1OCC#N)c1c(C)[nH][nH]c1=O	·	·	-3	12	·	·
CCCOc1ccc(C(=O)NC(=S)NNC(=O)c2c(-c3ccccc3)noc2C)cc1	-12*	i	-29	7	56%*	i
Cc1nn2c(NCCOCCO)c3c(nc2c1-c1ccccc1)CCCC3	-5.2*	i	36	8	31%*	i
COc1ccc2[nH]c(=O)c(CN(CCO)S(=O)(=O)c3ccc(Cl)c(C(F)(F)F)c3)cc2c1	·	·	-11	9	·	·
COc1ccccc1NC(=O)C1CCCN(c2ncnc3c2nc2n3CCCCC2)C1 (configuration not stated)	-6.8*	i	·	·	5.7%*	i
Cc1ccccc1C(=O)N1CCCC(CCC(=O)N2CCN(c3ccccn3)CC2)C1 (configuration not stated)	i	i	·	·	·	·
O=C(CC(=O)NCc1ccccc1)NCc1ccccc1	i	i	·	·	·	·
CCC(=O)N/C(=N/c1nc(C)cc(C)n1)Nc1ccccc1	i	i	5	6	·	·
COC(=O)C[C@@H]1C2(C)C(=O)[C@@H](CC3=C4CC(=O)O[C@@H](c5ccoc5)[C@]4(C)CCC32)[C@H](OC(C)=O)C1(C)C (some centres not stated)	·	·	16	12	·	·
Nc1cc(-c2cccs2)nn(Cc2c(Cl)cccc2Cl)c1=O	·	·	-20	4	·	·
COc1ccc2c(c1)c(C(O)CN1CCN(Cc3ccc4c(c3)OCO4)CC1)c(C)n2C (configuration not stated)	i	i	-44	21	·	·
CCOc1ccc(Nc2nc(N)c3ccccc3n2)cc1	-5.8*	i	·	·	48%*	i
O=C(NC1CCCCC1)[C@H]1C=CCN1C(=O)c1ccc(F)cc1F	·	·	-36	6	·	·
COC(=O)CSc1[nH]c2ccc(F)cc2c1[N+](=O)[O-]	-7.2*	i	-7	4	15%*	i
CN(Cc1nc(-c2cccnc2)no1)S(=O)(=O)c1ccc(Br)cc1	-5.7*	i	-22	1	62%*	i
COc1ccc2cc(Br)ccc2c1CC(=O)N(C)C	i	i	-6	8	·	·
COc1ccc(NC(=O)CSc2nc(C)c(C)c(C)c2C#N)cc1OC	·	·	-1	14	·	·
COc1ccc(NC2(c3nnnn3-c3ccc(C)cc3)CCCCC2)cc1	·	·	-3	8	·	·
SMILES	CHT block	CHT PAM	EP2 mod	EP2 antag	CHT block conf	HEK293 CHT ctr
C[n+]1c(/C=C2/Sc3ccccc3N2CCCS(=O)(=O)[O-])ccc2ccccc21	·	·	-72	12	·	·
Cc1c(CCOC(=O)c2cccc([N+](=O)[O-])c2)sc[n+]1CC(=O)c1ccccc1	i	i	-34	6	·	·
O=C(Nc1cccc(C(F)(F)F)c1)C1CCN(S(=O)(=O)c2cccnc2)CC1	-5.4*	i	·	·	55%*	i
CCc1nc(N2CCCCC2C)c2oc3ccccc3c2n1 (configuration not stated)	i	i	48	3	·	·
CCN(CC)C(=O)N1CCCC1c1nc(-c2ccc(F)cc2)n[nH]1 (configuration not stated)	·	·	2	8	·	·
CCN1CCn2c3c(c4cc(Cl)ccc42)CCCC31 (configuration not stated)	-5.8*	i	-2	10	70%*	i
O=C(CSc1nc(-c2ccc(Cl)cc2)cs1)Nc1nccs1	·	·	5	10	·	·
Cc1noc(C)c1COC(=O)c1cnc(Cl)c(Cl)c1	-6.9*	i	15	7	47%*	i
CN(C)c1nc2c(c(=O)n(C)c(=O)n2C)n1Cc1cccc2ccccc12	·	·	5	9	·	·
CCOC(=O)c1ccc(S(=O)(=O)N(Cc2cccs2)Cc2cc3ccc(C)cc3[nH]c2=O)cc1	·	·	-103	27	·	·
CCCCN(C)C(=O)c1ccc(CS(=O)(=O)c2ccccc2C)o1	-5.3*	i	6	11	i	i
COc1cc(NC(=O)CSc2ncnc3sc4c(c23)CCC(C)C4)c(C(=O)O)cc1OC (configuration not stated)	-6.3*	i	·	·	70%*	i
Cc1ccc(S(=O)(=O)N2[C@@H](c3ccc(Cl)cc3)C(C(=O)O)=CC[C@H]2c2ccc(Cl)c(Cl)c2)cc1	-6.2*	i	·	·	65%*	i
CC(OC(=O)c1ccc(Cl)c(S(=O)(=O)N2CCCC2)c1)C(=O)NC1CCCCC1C (configuration not stated)	i	i	·	·	·	·
O=S(=O)(Nc1nc2ccccc2s1)c1cc(F)ccc1F	i	i	·	·	·	·
Cn1c(=O)[nH]c2nnc(-c3ccc(Cl)c(Cl)c3)nc2c1=O	-5*	i	-11	13	34%*	i
Cc1ccc(-c2nn(-c3ccccn3)c(=O)c3ccccc23)cc1	-5.2*	i	8	2	67%*	i
Cc1ccc2nc3sc(C(=O)Nc4sc(C)c(C)c4C#N)c(N)c3cc2c1	·	·	-34	14	·	·
CC(/C=C1\NC(=S)NC1=O)=C\c1ccccc1	-5.5*	i	-36	6	68%*	i
CN(c1cccc(NC(=O)Nc2cccc(Cl)c2)c1)S(C)(=O)=O	-6.7*	i	-24	22	51%*	i
CC(/C=C1\SC(=O)N(CCCC(=O)O)C1=O)=C\c1ccccc1	-5*	i	31	14	64%*	i
CCc1ccc(N/C(=N/c2nc(C)cc(C)n2)NC(C)=O)cc1	-5.8*	i	·	·	58%*	i
CC(=O)Nc1ccc(S(=O)(=O)Nc2nc3ccccc3nc2Nc2ccc(N)cc2)cc1	-5.1*	i	0	0	67%*	i
Cc1ccc(S(=O)(=O)NC(=O)c2ccc(-c3ccc(C)c4ccccc34)o2)cc1	-5*	i	-4	14	i	i
